Assay results reported in ChEMBL document CHEMBL1157539, “Thousands of chemical starting points for antimalarial lead identification” (Nature, 2010).
“And” between values parts separate entries of the source, which are not always exact repeats. Identical values can stand only once.

How the values were obtained:
Assay type in all cases: functional
Plasmodium falciparum [1] = assay: GSK_TCMDC: Inhibition of Plasmodium falciparum 3D7 in whole red blood cells, using parasite LDH activity as an index of growth. Test compounds present at 2uM
Plasmodium falciparum [2] = assay: GSK_TCMDC: Inhibition of Plasmodium falciparum Dd2 in whole red blood cells, using parasite LDH activity as an index of growth. Test compounds present at 2uM
HepG2 = assay: GSK_TCMDC: Percent inhibition of human HepG2 cell line. Test compounds present at 10uM.

O=C(/C=C/c1ccc(Cl)c(Cl)c1)N1CCC(CN2CCC(c3c(-c4ccc(F)cc4)[nH]c4ccccc34)CC2)CC1
Inhibition (Plasmodium falciparum [1]): 100% | Inhibition (Plasmodium falciparum [2]): 98% | Inhibition (HepG2): 19%

COc1ccc(C[C@@H](C)NC[C@H](O)c2cccc(Cl)c2)cc1F
Inhibition (Plasmodium falciparum [1]): 89% | Inhibition (Plasmodium falciparum [2]): 75% | Inhibition (HepG2): 6%

Cc1cc2ccc(CNCCc3ccccc3Br)cc2nc1N.Cl
Inhibition (Plasmodium falciparum [1]): 100% | Inhibition (Plasmodium falciparum [2]): 48% | Inhibition (HepG2): 0%

CC[C@H]1CN2CC[C@@H]1C[C@H]2[C@H](O)c1ccnc2ccc(OC)cc12
Inhibition (Plasmodium falciparum [1]): 100% | Inhibition (Plasmodium falciparum [2]): 61% | Inhibition (HepG2): 0%

CN1CCN(c2ccc3[nH]c(-c4ccc5[nH]c(-c6ccc(O)cc6)nc5c4)nc3c2)CC1.Cl.O
Inhibition (Plasmodium falciparum [1]): 99% | Inhibition (Plasmodium falciparum [2]): 100% | Inhibition (HepG2): 0%

COc1ccc(C=CC(=O)N2CCC(CN3CCC(c4c[nH]c5ccccc45)CC3)CC2)cc1OC
Inhibition (Plasmodium falciparum [1]): 94% | Inhibition (Plasmodium falciparum [2]): 4% | Inhibition (HepG2): 20%

CC[C@H]1CN2CC[C@@H]1C[C@H]2[C@H](O)c1cc(-c2ccc(F)cc2)nc2ccc(O)cc12.Cl
Inhibition (Plasmodium falciparum [1]): 99% | Inhibition (Plasmodium falciparum [2]): 99% | Inhibition (HepG2): 25%

Cl.NCC(=O)c1cc2c(cc1N)OCCO2
Inhibition (Plasmodium falciparum [1]): 89% | Inhibition (Plasmodium falciparum [2]): 42% | Inhibition (HepG2): 64%

Cc1[nH]c2ccccc2c1C1=CCN(CCCCCC23CCCc4cccc(c42)NC3=O)CC1 (stereo not given)
Inhibition (Plasmodium falciparum [1]): 94% | Inhibition (Plasmodium falciparum [2]): 91% | Inhibition (HepG2): 11%

CCCCc1ccc2[nH]cc(C3=CCN(C)CC3)c2c1Br
Inhibition (Plasmodium falciparum [1]): 94% | Inhibition (Plasmodium falciparum [2]): 94% | Inhibition (HepG2): 37%

O=C(C=C1c2ccccc2-c2ccccc21)NC1CCC(CN2CCC(c3c[nH]c4ccccc34)CC2)CC1 (stereo not given)
Inhibition (Plasmodium falciparum [1]): 99% and 100% | Inhibition (Plasmodium falciparum [2]): 64% and 67% | Inhibition (HepG2): 21% and 54%

O=C(/C=C/c1ccc(Cl)c(Cl)c1)N1CCC(CN2C3CCC2CC(c2c[nH]c4ccccc24)C3)CC1 (stereo not given)
Inhibition (Plasmodium falciparum [1]): 100% | Inhibition (Plasmodium falciparum [2]): 66% | Inhibition (HepG2): 84%

CC(=O)Nc1ccc2[nH]cc(C3CCN(CC4CCN(C(=O)/C=C/c5ccc(Cl)c(Cl)c5)CC4)CC3)c2c1
Inhibition (Plasmodium falciparum [1]): 96% | Inhibition (Plasmodium falciparum [2]): 41% | Inhibition (HepG2): 10%

CN1CC=C(c2c[nH]c3ccc(-c4ccccc4)cc23)CC1
Inhibition (Plasmodium falciparum [1]): 93% | Inhibition (Plasmodium falciparum [2]): 60% | Inhibition (HepG2): 14%

CC(=O)C1(c2ccccc2)CCN(CCC2(c3ccc(Cl)c(Cl)c3)CN(C(=O)c3cccc(Cl)c3)CCO2)CC1 (stereo not given)
Inhibition (Plasmodium falciparum [1]): 90% | Inhibition (Plasmodium falciparum [2]): 61% | Inhibition (HepG2): 37%

CC(=O)C1(c2ccccc2)CCN(CCC2(c3ccc(Cl)c(Cl)c3)CN(C(=O)Nc3cccc(C(F)(F)F)c3)CCO2)CC1 (stereo not given)
Inhibition (Plasmodium falciparum [1]): 95% | Inhibition (Plasmodium falciparum [2]): 66% | Inhibition (HepG2): 24%

CCC(C)CN1CCC(N(C)c2cc(NC(=O)c3ccc(F)cc3)ccn2)CC1.O=C(O)C(F)(F)F (stereo not given)
Inhibition (Plasmodium falciparum [1]): 93% | Inhibition (Plasmodium falciparum [2]): 32% | Inhibition (HepG2): 4%

COc1ccc(CC(C)NCC(O)c2cccc(Cl)c2F)cc1 (stereo not given)
Inhibition (Plasmodium falciparum [1]): 88% | Inhibition (Plasmodium falciparum [2]): 59% | Inhibition (HepG2): 3%

Cc1ccc(CC(C)NCC(O)c2cccc(C(F)(F)F)c2)cc1F.Cl (stereo not given)
Inhibition (Plasmodium falciparum [1]): 97% | Inhibition (Plasmodium falciparum [2]): 91% | Inhibition (HepG2): 15%

COc1cc2c(c(OC)c1OC)C[C@H]1c3c(cc4c(c3-2)OCO4)CCN1C
Inhibition (Plasmodium falciparum [1]): 84% | Inhibition (Plasmodium falciparum [2]): 30% | Inhibition (HepG2): 7%

Oc1cc2c(cc1CN1CCN(Cc3ccccc3)CC1)CCC2
Inhibition (Plasmodium falciparum [1]): 98% | Inhibition (Plasmodium falciparum [2]): 92% | Inhibition (HepG2): 1%

COc1ccc(C(=O)C2CC2CN2CC=C(c3c(C)[nH]c4ccccc34)CC2)cc1 (stereo not given)
Inhibition (Plasmodium falciparum [1]): 96% | Inhibition (Plasmodium falciparum [2]): 94% | Inhibition (HepG2): 16%

COc1ccc(C=CC(=O)NC2CCC(CN3CCC(c4c[nH]c5ccccc45)CC3)CC2)cc1 (stereo not given)
Inhibition (Plasmodium falciparum [1]): 100% | Inhibition (Plasmodium falciparum [2]): 61% and 60% | Inhibition (HepG2): 13% and 30%

O=C(/C=C/c1cc(F)cc(C(F)(F)F)c1)N1CCC(CN2CCC(c3c[nH]c4ccccc34)CC2)CC1
Inhibition (Plasmodium falciparum [1]): 100% | Inhibition (Plasmodium falciparum [2]): 74% | Inhibition (HepG2): 32%

CC[C@H]1CN2CC[C@H]1C[C@@H]2[C@@H](O)c1ccnc2ccccc12
Inhibition (Plasmodium falciparum [1]): 98% | Inhibition (Plasmodium falciparum [2]): 20% | Inhibition (HepG2): 10%

Oc1ccccc1CN1CCC(CCOC(c2ccccc2)c2ccc(Cl)cc2)CC1 (stereo not given)
Inhibition (Plasmodium falciparum [1]): 97% | Inhibition (Plasmodium falciparum [2]): 99% | Inhibition (HepG2): 19%

O=C(c1cc(C(=O)NCc2ccc(Cl)cc2)c(=O)n(Cc2ccc(Cl)cc2)c1)c1cc(Cl)ccc1O
Inhibition (Plasmodium falciparum [1]): 80% | Inhibition (Plasmodium falciparum [2]): 4% | Inhibition (HepG2): 6%

O=C(/C=C/c1ccc(Cl)c(Cl)c1)NC1CCC(CN2CCC(c3c[nH]c4ccccc34)C(O)C2)CC1 (stereo not given)
Inhibition (Plasmodium falciparum [1]): 100% | Inhibition (Plasmodium falciparum [2]): 87% | Inhibition (HepG2): 30%

Cc1nc2ccccc2n1C1CC2CCC(C1)N2Cc1nccn1-c1ccccc1.O=C(O)C(F)(F)F (stereo not given)
Inhibition (Plasmodium falciparum [1]): 94% | Inhibition (Plasmodium falciparum [2]): 96% | Inhibition (HepG2): 0%

CCN1CCC(N2CCC(n3c(C)nc4cc(C(F)(F)F)ccc43)CC2)CC1
Inhibition (Plasmodium falciparum [1]): 93% | Inhibition (Plasmodium falciparum [2]): 16% | Inhibition (HepG2): 6%
